# Test results reported in PubChem BioAssay AID2733 (National Center for Advancing Translational Sciences (NCATS), 2010).
# Records with an inconclusive call do not appear. Where a call stands in place of a potency, no number is given. Activity calls are given as the source filed them. Calls follow the shape of the dose curve; as a rule, active = well fitted inhibition curve with a large enough effect; inconclusive = small, poorly fitted or top-dose-only effect; inactive = flat fitted curve, though single readings scatter.
# Experiment: High Content Assay for Compounds that inhibit the Assembly of the Perinucleolar Compartment: PC3M Cytotoxicity
# Settings: PC3M cells, ATPLite luminescence viability, 24 h; series mostly up to 46.1 µM
# From the text: High Content Assay for Compounds that inhibit the Assembly of the Perinucleolar Compartment
# NIH Chemical Genomics Center [NCGC]
# NIH Molecular Libraries Probe Centers Network [MLPCN]
# Assay Submitter (PI): Sui Huang, Northwestern University, Feinberg School of Medicine, Cell and Molecular Biology, Chicago, Illinois.
# The perinucleolar compartment (PNC) is a non-membrane-bound nuclear subdomain that is associated with but structurally distinct from the nucleolus. The PNC is a heritable trait, in which the number of PNCs per cell in daughter cells often mimics that of their mother cells. The PNC is heterogeneous in shape, is stable through interphase, disassembles during mitosis, and reassembles in early G1. The PNC is concentrated with newly synthesized RNA polymerase III (pol III) RNAs (MRP RNA, RNAse P H1 RNA, hY RNAs[hY1, 2, 5], Alu RNA, and SRP [7SL] RNA) and RNA binding proteins (nucleolin, PTB, CUG-BP, KSRP, Raver1, Raver2, and Rod).
# Extensive in vitro studies have shown that the PNC is unique to tumor cells and preferentially forms in tumor cells derived from solid tissues. […]
# 5. Luminescencent signal was detected on a Viewlux CCD based imager (PerkinElmer) with a clear filter and a 30 second integration time. […]
row,Compound,Potency
1,Cc1c2ccncc2c(C)c2c1[nH]c1ccccc12,31.6 µM (active)
2,Cc1ccc(C(O)(C(=O)NNC(=O)CN2CCN(C)CC2)c2ccc(C)cc2)cc1,inactive
